Compound activity from PubChem.
ROS inducer: ROS inducers in U2OS cancer cells, primary screen, cell-based, H2DCF-DA fluorescence | U2OS ROS induction | ROS induction (% of piperlongumine), % at 10 µM | 46,000 compounds, 2% hits; in the data active means ROS induction above about 79%, passing the limit was not always enough
Of the large screens only hits and unclear results are named; the others gave an inactive call. The full list was thinned out, with hits kept by preference.

C[C@@H]1CN([C@@H](C)CO)C(=O)c2cccc(NC(=O)c3ccc(-c4nccs4)cc3)c2O[C@@H]1CN(C)Cc1ccc(C(=O)Nc2ccccc2N)cc1	none
CN1C(=O)NC(c2ccccc2)C2=C1CC(C)(C)CC2=O (stereo unspecified)	none
Cc1ccc(S(=O)(=O)N(C)C[C@H]2Oc3ccc(NC(=O)Cc4ccccc4)cc3C(=O)N([C@H](C)CO)C[C@H]2C)cc1	none
COc1ccc(CN(C)C[C@@H]2Oc3ccc(NC(=O)C4CC4)cc3CC(=O)N([C@H](C)CO)C[C@@H]2C)cc1	ROS inducer 104
C[C@H]1CN([C@@H](C)CO)C(=O)Cc2cc(NC(=O)Cc3ccccc3)ccc2O[C@H]1CN(C)Cc1ccc(Oc2ccccc2)cc1	none
C[C@@H]1CCCCO[C@@H](CN(C)S(=O)(=O)c2cccs2)[C@@H](C)CN([C@H](C)CO)C(=O)c2cc(NS(=O)(=O)c3ccccc3)ccc2O1	none
C[C@H](CO)N1C[C@H](C)[C@H](CN(C)Cc2ccncc2)Oc2ccc(NC(=O)Cc3cn(C)c4ccccc34)cc2C1=O	none
CC(C)c1cc(NC2CCCCC2)n2c(nc3ccccc32)c1C#N	ROS inducer 164
C[C@H]1CN([C@@H](C)CO)C(=O)c2cccc(NC(=O)Nc3ccc(C(F)(F)F)cc3)c2O[C@@H]1CN(C)Cc1ccc(Oc2ccccc2)cc1	none
C[C@@H]1CCCCO[C@H](CN(C)S(C)(=O)=O)[C@@H](C)CN([C@H](C)CO)C(=O)c2cc(NC(=O)Cc3ccccc3)ccc2O1	none
C[C@@H]1CN([C@@H](C)CO)C(=O)c2cc(NC(=O)Cc3cn(C)c4ccccc34)ccc2O[C@H]1CN(C)Cc1ccc(Cl)c(Cl)c1	none
COc1ccc(-c2nnc(SCC(=O)Nc3ccc(Cl)cc3Cl)n2-c2ccccc2)cc1OC	none
COC(=O)C(CC#Cc1ccc2c(c1)[C@]1(C(=O)N2)[C@H](c2ccc(OCCO)cc2)N2[C@H](c3ccccc3)[C@H](c3ccccc3)OC(=O)[C@H]2[C@@H]1C(=O)N1CCN(c2ncccn2)CC1)C(=O)OC	none
COc1cc(C)c(Cl)cc1S(=O)(=O)NCc1ccccn1	none
CC1CCCCC1NC(=O)c1cnn2c(C(F)(F)F)cc(-c3ccccc3)nc12 (stereo unspecified)	ROS inducer 134
Cc1ccc(-c2csc3ncnc(SCc4csc(C)n4)c23)cc1	none
Cc1ccc2c(C(=O)Nc3sc4c(c3C(N)=O)CCCCC4)cc(-c3ccccn3)nc2c1C	none
Cc1ccc(S(=O)(=O)N(C)C[C@H]2Oc3ccc(NS(=O)(=O)c4cccs4)cc3CC(=O)N([C@@H](C)CO)C[C@H]2C)cc1	none
C[C@@H]1CCCCO[C@H](CN(C)C(=O)Nc2ccccc2)[C@@H](C)CN([C@H](C)CO)C(=O)c2cc(NC(=O)Nc3ccc4c(c3)OCO4)ccc2O1	none
C[C@@H]1CN([C@H](C)CO)C(=O)c2cccc(NC(=O)Nc3cccc4ccccc34)c2O[C@H]1CN(C)S(=O)(=O)c1ccc(F)cc1	ROS inducer 110.5
C[C@@H]1CCCCO[C@H](CN(C)C(=O)Nc2ccc3c(c2)OCO3)[C@@H](C)CN([C@H](C)CO)C(=O)c2cc(NC(=O)Nc3ccccc3)ccc2O1	none
C/C=C/[C@H](CCn1cc(CCO)nn1)[Si](C)(C)c1ccc(OC)cc1	none
C[C@H]1CN([C@@H](C)CO)C(=O)Cc2cc(NC(=O)Cc3cn(C)c4ccccc34)ccc2O[C@H]1CN(C)Cc1ccc(Oc2ccccc2)cc1	none
COc1ccc(NC(=O)CSc2nnc(-c3ccccc3)n2-c2ccccc2)c([N+](=O)[O-])c1	none
N#CC1(NC(=O)c2cc3ccccc3oc2=O)CCCCC1	none
Cc1noc(C)c1NC(=O)Nc1cccc2c1O[C@@H](CN(C)Cc1ccc(-c3ccccc3)cc1)[C@@H](C)CN([C@H](C)CO)C2=O	none
CC(C)NC(=O)Nc1cccc2c1O[C@@H](CN(C)Cc1ccc(Cl)c(Cl)c1)[C@@H](C)CN([C@H](C)CO)C2=O	none
Nc1nnc(SCC(=O)Nc2ccc(Oc3ccccc3)cc2)s1	none
COC(=O)CSc1ncnc2scc(-c3ccc(Cl)cc3)c12	none
C[C@@H]1CCCCO[C@H](CN(C)C)[C@@H](C)CN([C@H](C)CO)C(=O)c2cc(NS(=O)(=O)c3ccc(F)cc3)ccc2O1	ROS inducer 92.7
Cc1noc(C)c1S(=O)(=O)Nc1cccc2c1O[C@@H](CN(C)Cc1ccc(-c3ccccc3)cc1)[C@@H](C)CN([C@@H](C)CO)C2=O	none
C=C1C(=O)O[C@H]2C1CCC(C)=C1C(=O)C=C(C)[C@@]12O (stereo partly specified)	none
COc1ccc(CN(C)C[C@H]2Oc3ccc(NC(=O)C4CC4)cc3CC(=O)N([C@@H](C)CO)C[C@@H]2C)cc1	none
C[C@H](CO)N1C[C@H](C)[C@@H](CN(C)S(C)(=O)=O)OCc2cn(nn2)CCCC1=O	none
C[C@H](CO)N1C[C@H](C)[C@@H](CN(C)Cc2ccc(Oc3ccccc3)cc2)Oc2c(NC(=O)Nc3ccc(F)cc3)cccc2C1=O	ROS inducer 82.0
C[C@@H]1CN([C@H](C)CO)C(=O)Cc2cc(NS(=O)(=O)c3cccs3)ccc2O[C@H]1CN(C)S(C)(=O)=O	none
COc1ccc(C(C)(C)C)cc1S(=O)(=O)NCC1CCCO1 (stereo unspecified)	none
COc1ccc(NC(=O)N(C)C[C@@H]2OCCCC[C@@H](C)Oc3ccc(NC(=O)Nc4ccc5c(c4)OCO5)cc3C(=O)N([C@H](C)CO)C[C@@H]2C)cc1	ROS inducer 118.3
Cc1noc(C)c1S(=O)(=O)Nc1ccc2c(c1)C(=O)N([C@H](C)CO)C[C@H](C)[C@@H](CN(C)C(=O)NC1CCCCC1)O2	none
Cc1ccc(S(=O)(=O)Nc2cccc3c2O[C@@H](CN(C)Cc2ccc(Oc4ccccc4)cc2)[C@@H](C)CN([C@H](C)CO)C3=O)cc1	none
C[C@@H]1CCCCO[C@@H](CN(C)C(=O)c2ccncc2)[C@@H](C)CN([C@H](C)CO)C(=O)c2cc(NC(=O)c3ccncc3)ccc2O1	none
C[C@@H]1CCCCO[C@@H](CN(C)C(=O)Nc2cccc3ccccc23)[C@@H](C)CN([C@H](C)CO)C(=O)c2cc(NC(=O)Cc3ccccc3)ccc2O1	ROS inducer 177
Cc1ccc(S(=O)(=O)Nc2cccc3c2O[C@H](CN(C)Cc2ccc(C(F)(F)F)cc2)[C@H](C)CN([C@H](C)CO)C3=O)cc1	none
CCS(=O)CCSc1nc(-c2ccc(Br)cc2)cc(-c2ccccc2)c1C#N (stereo unspecified)	ROS inducer 166
Cc1ccsc1/C=N/NC(=O)c1ccc(C(=O)NO)cc1	none
C[C@H](CO)N1C[C@H](C)[C@H](CN(C)Cc2ccc(Oc3ccccc3)cc2)Oc2c(NC(=O)Nc3ccccc3)cccc2C1=O	none
COc1ccc(CN(C)C[C@H]2Oc3ccc(NC(=O)CCN4CCOCC4)cc3CC(=O)N([C@@H](C)CO)C[C@@H]2C)cc1	none
CCN1C(=O)/C(=C2\SC(=S)N(NC(C)=O)C2=O)c2ccccc21	none
C=C1C(=O)O[C@@H]2C3O[C@]3(C)CC/C=C(/C)CC[C@@H]12 (stereo partly specified)	ROS inducer 92
C[C@H]1CN([C@@H](C)CO)C(=O)c2cccc(NC(=O)Nc3cccc4ccccc34)c2O[C@@H]1CN(C)S(=O)(=O)c1ccccc1	none
O=C(Nc1ccc(OCc2ccccc2)cc1)NC1CCCc2ccccc21 (stereo unspecified)	none
C=C1C(=O)O[C@@H]2/C=C(\CO)CCC/C(C)=C/[C@H](O)C12 (stereo partly specified)	none
COc1ccc(C2=NN(S(C)(=O)=O)C(c3ccc(C)cc3)C2)cc1 (stereo unspecified)	none
COC(=O)CC1=CC(C)(CC(=O)OC)C(C#N)(C#N)C(N)=C1C#N (stereo unspecified)	none
C[C@@H]1CN([C@@H](C)CO)C(=O)c2cc(NC(=O)Nc3ccc(C(F)(F)F)cc3)ccc2O[C@@H]1CN(C)S(=O)(=O)c1cccs1	none
Cc1noc(C)c1S(=O)(=O)NCC1COc2ccccc2O1 (stereo unspecified)	none
O=C(OC[C@@]1(O)[C@H]2[C@H](O[C@@H]3O[C@H](CO)[C@@H](O)[C@H](O)[C@H]3O)OC=C[C@H]2[C@H](O)[C@H]1Cl)c1ccccc1	none
Cc1ccc(S(=O)(=O)N(C)C[C@@H]2Oc3ccc(NS(=O)(=O)c4cccs4)cc3CC(=O)N([C@H](C)CO)C[C@H]2C)cc1	ROS inducer 95
O=C1O[C@H](c2ccccc2)[C@H](c2ccccc2)N2[C@H]1[C@@H](C(=O)N1CCN(c3ncccn3)CC1)[C@]1(C(=O)Nc3ccccc31)[C@H]2c1ccccc1OCCO	ROS inducer 169.9
C[C@H]1CN([C@@H](C)CO)C(=O)c2cccc(NC(=O)Nc3ccccc3)c2O[C@@H]1CN(C)C(=O)Nc1ccc(C(F)(F)F)cc1	none
FC(F)(F)c1cc(-c2ccccc2)nc2c(-c3ccccc3)cnn12	none
C[C@@H]1CN([C@H](C)CO)C(=O)c2cccc(NC(=O)Nc3cccc4ccccc34)c2O[C@H]1CN(C)S(=O)(=O)c1ccccc1	none
C[C@H](CO)N1C[C@H](C)[C@H](CN(C)S(C)(=O)=O)Oc2ccc(NC(=O)c3ccncc3)cc2C1=O	none
CC1CCc2sc(NC(=O)C(Cc3ccccc3)Cc3ccccc3)c(C#N)c2C1 (stereo unspecified)	none
C[C@H]1CN([C@@H](C)CO)C(=O)Cc2cc(NC(=O)CCN3CCOCC3)ccc2O[C@H]1CN(C)C	none
